Measured values published in ChEMBL document CHEMBL3988442, “University of Dundee, Small-Polar-MMV Screening Library” (2021).
Among all 48,000 compounds or so, about 13,000 (27%) showed an effect of 50% or more. The list shows a part of the results.

These compounds were tested on Wolbachia pipientis (assay: Anti-Wolbachia Cell-Based Screen). Details: 5 µM.
Format: functional
Parameters: scale not given: in the data most compounds retested in dose-response had high values

Row | SMILES | Percent Effect
1 | O[C@H]1CN(Cc2ccnc(N3CCCC3)n2)CC[C@@]12CCCO2 | 120.1%
2 | COCCSc1ccc(-n2ccnc2)nn1 | 19.88%
3 | O=C(CCc1ccc2c(c1)CCO2)Nc1nnn[nH]1 | 108.2%
4 | O=C1CC(c2ncc(-c3ccc4c(c3)OCCO4)[nH]2)CN1C1CCCC1 (stereo not drawn) | 12.43%
5 | CC(C)(CNc1cn[nH]c(=O)c1Cl)c1ccc2c(c1)OCO2 | 11.94%
6 | COCCCN1CC2(CCN(C(=O)c3ccc(=O)n(C)c3)CC2)CC1=O | 118.9%
7 | CCn1nc(C)c(S(=O)(=O)Nc2cccc(C(=O)O)c2C)c1C | -0.6024%
8 | c1cc(-c2c[nH]c([C@@H]3COCCN3CC3CC3)n2)ccn1 | -6.01%
9 | Cc1nc(C2CCCN(C(=O)CN3CCCC3=O)C2)sc1C (stereo not drawn) | -7.822%
10 | COc1ccc(CCN2CCCC2Cn2nc(C)nc2C)cc1 (stereo not drawn) | -8.655%
11 | CCN1CCCC(CNC(=O)CCc2ccc(OC)c(F)c2)C1 (stereo not drawn) | -5.052%
12 | O=C1O[C@@H]2CN(c3ccncc3)C[C@@H]2N1CCCc1ccc(F)cc1 | -4.206%
13 | CCn1ncnc1CN1CCOC(Cc2cccc3ccccc23)C1 (stereo not drawn) | -5.971%
14 | Cn1ccc(C(=O)N2CCCC(Cc3cccc4cccnc34)C2)n1 (stereo not drawn) | 100.6%
15 | Cc1nc(N2CCCC2)nc2c1CCN(Cc1ccoc1)CC2.O=C(O)C(F)(F)F | 6.139%
16 | OC(CN1CCC(c2ccn[nH]2)CC1)c1ccc(F)cc1F (stereo not drawn) | 102.6%
17 | O=C(O)C(F)(F)F.O=C(c1ccsc1)N1C[C@H]2CN(Cc3cccnc3)C(=O)[C@H]2C1 | -7.854%
18 | CC(Sc1nnnn1C1CCOCC1)C(F)(F)F (stereo not drawn) | 4.015%
19 | CC(C)[C@@H]1CN(C(=O)C2(c3ccccc3)CC2)C[C@H]1C(=O)O | 6.034%
20 | O=C(NCC1CC1)C1CCC2(CCN(C(=O)c3cccnc3)CC2)O1.O=C(O)C(F)(F)F (stereo not drawn) | 93.2%
21 | Cc1ccsc1C(=O)NCC1COCc2c(C)nnn2C1 (stereo not drawn) | -4.017%
22 | CC(C)(C)Cc1nnc(NCc2ccsc2)o1 | -6.79%

Row | SMILES | Percent Effect
23 | CCCN(C)C(=O)Nc1ccc(C(=O)NCCC(=O)OC)cc1 | 0.9295%
24 | O=C(O)C(F)(F)F.O=C(c1cccnc1)N1CCc2ncnc(N3CCOCC3)c2CC1 | 3.769%
25 | NC(=O)C(Cc1ccccc1)NS(=O)(=O)Cc1ccccc1F (stereo not drawn) | -4.164%
26 | CN(Cc1ccsc1)C(=O)Cn1c(CS(C)(=O)=O)nc2ccccc21 | 150.1%
27 | Cc1ccccc1CC1(CO)CCCN(c2ncncc2C(C)C)C1 (stereo not drawn) | 2.064%
28 | CCC(=O)N1CCC2(CC1)C(=O)N(C)CCN2Cc1csc(C)n1.O=C(O)C(F)(F)F | 115.6%
29 | Cn1ccnc1CN1CC[C@@H]2[C@@H](CCC(=O)N2CCc2c[nH]cn2)C1 | 16.03%
30 | CC(c1cccc(-c2ccc(C(=O)O)cc2Cl)c1)N(C)C (stereo not drawn) | -4.101%
31 | CCN(C)C[C@@H]1CN(S(=O)(=O)c2cccc(Cl)c2)C[C@@H]1CO | 13.86%
32 | O=c1[nH]nc2c(S(=O)(=O)N3CCN(c4ccc(F)cc4)CC3)cccn12 | 130.4%
33 | COCC(=O)NCC1CCN(Cc2ccsc2)CC1 | 155%
34 | CC(C)CN1CCc2[nH]cnc2C12CCN(C(=O)c1cccnc1)CC2 | 1.531%
35 | COCc1nc(N2CC[C@H](N(C)C)C2)c2cnn(C)c2n1 | 102.3%
36 | O=C(O)c1ccn(-c2ccccc2NS(=O)(=O)c2ccccc2)n1 | 2.8%
37 | CCN(CC1CCCO1)C(=O)Nc1ccc(F)cc1OC (stereo not drawn) | -0.9971%
38 | COCc1ccc(C(=O)N2CCc3c(ncnc3N3CCOCC3)C2)o1 | -21.39%
39 | c1coc(CN2CCC3(CC2)CC(N2CCCC2)CO3)c1 (stereo not drawn) | -47.38%
40 | Cc1csc(C2CCCCN2C(=O)COCc2nc(C)no2)n1 (stereo not drawn) | -7.815%
41 | Cc1nc[nH]c1C(=O)N1CCC2(CC1)CN(CCN(C)C)C(=O)O2 | 0.5324%
42 | Cc1nnc(-c2cccc(C#N)c2)n1C1CCCN(C(C)C)C1=O (stereo not drawn) | 109.2%
43 | CCOc1ccc(Cl)c(C(=O)N2CCCSCC2)n1 | 87.04%
44 | CCCN(Cc1ccc(S(=O)(=O)NC)cc1)Cc1ccccc1OC | 2.153%

Row | SMILES | Percent Effect
45 | CN1CC[C@]2(CN(C(=O)[C@H]3CCCO3)C[C@H]2c2ccccc2)C1=O | -10.86%
46 | CC(C)CNC(=O)[C@H]1CCS(=O)(=O)[C@@H]2CN(Cc3cccc(Cl)c3)C[C@H]12.O=C(O)C(F)(F)F | 11.74%
47 | Fc1cnc(N2CCOCC3(CCCN(c4cnccn4)C3)C2)nc1 (stereo not drawn) | -10.42%
48 | CC(C)OCCCNC(=O)CSc1nnc(OC(C)C)s1 | -7.044%
49 | COc1c(C2CCCN2C(=O)c2cnccn2)c(C)nn1C (stereo not drawn) | 114.6%
50 | COc1ccc(CNCC2CCN(CCO)CC2)cc1F | -13.55%
51 | O=C(O)C(F)(F)F.O=C([C@H]1C[C@@H]2CCN(c3cccc(F)c3)C[C@H]2O1)N1CCCCO1 | 96.52%
52 | CN(Cc1nnc2n1CCC2)C(=O)Cc1ccc2c(c1)OCCO2 | -1.07%
53 | CSc1ccc(C(=O)C2CCCN(C(=O)Cn3cnnn3)C2)cc1 (stereo not drawn) | -23.42%
54 | Cc1nc(CN2C[C@H]3C[C@H](C(=O)NCC4CC4)N(C)[C@H]3C2)cs1.O=C(O)C(F)(F)F.O=C(O)C(F)(F)F.O=C(O)C(F)(F)F | 116.2%
55 | Cc1cn(CCn2ccnc2-c2sccc2C)nn1 | -12.56%
56 | CSc1nc2cc(C)n(CC(N)=O)c2c(=O)n1CC(C)C | 0.2317%
57 | Cn1c(CN2CCOCC2)nnc1C1CCCN(CC(N)=O)C1 (stereo not drawn) | -18.54%
58 | COc1cc2c(cc1OC)S(=O)(=O)N(Cc1ccc(C)cc1)C2=O | -15.41%
59 | Cn1cc(-c2ncc3c(c2C(=O)O)CCN(CC2CCOC2)C3)cn1 (stereo not drawn) | 111.7%
60 | Nc1cc(CCC2CN(Cc3ccc4cc[nH]c4c3)CCO2)ccn1 (stereo not drawn) | 120%
61 | CC(C)N1CCC(Nc2ccn(Cc3ccccn3)n2)C1=O (stereo not drawn) | 7.705%
62 | CS(=O)(=O)N1CCC(c2nnc(Cn3ccnc3)n2C2CC2)CC1 | -22.9%
63 | CN(C)c1ccc(-c2nnc([C@H]3CCN(C4CCCCC4)C3)o2)cc1 | -10.19%
64 | CCC[C@@H]1CN(Cc2nnc(-c3cccnc3)o2)C[C@H]1NC(C)=O | -9.676%
65 | c1cc(-c2cnccn2)cc(-c2ccn(CCN3CCCCC3)n2)c1 | 11.58%
66 | Cc1ccc2c(c1)SCC(=O)N2CC(=O)N1CCC[C@H]1c1nc(C)no1 | 9.485%

Row | SMILES | Percent Effect
67 | O=C(O)Cn1nc(C2CC2)c2c(-c3ccco3)ccnc21 | 121.5%
68 | Cc1nc2cc(=O)[nH]n2c(C)c1CC(=O)Nc1ccc2ccccc2n1 | -9.33%
69 | COCCNC(=O)[C@@H]1C[C@@H]2CCN(c3ncccn3)C[C@H]2O1.O=C(O)C(F)(F)F | 90.69%
70 | Cc1cccc(N2CCC(N3CCC4(CN(C)C(=O)O4)C3)CC2)c1C (stereo not drawn) | 10.35%
71 | CC(C)S(=O)(=O)NCC1CCCN(C(=O)c2ccc3c(c2)OCCO3)C1 (stereo not drawn) | -10.13%
72 | CC(C)(C)NC(=O)COc1ccc(Oc2ccccn2)cc1 | -9.446%
73 | CC(C)(C)c1c[nH]c([C@@H]2COCCN2C2CCCCC2)n1 | -16.61%
74 | CCC1=N[C@@]2(CC[C@@H]3CN(Cc4ccccc4C)C[C@@H]32)C(=O)N1.O=C(O)C(F)(F)F | -9.167%
75 | O=C1CC(CNc2cncc(Br)c2)c2ccccc2N1 (stereo not drawn) | 11.7%
76 | CN1CCC(n2nc(Cc3cccs3)nc2-c2ccncc2)CC1 | -23.96%
77 | Cc1nc(C(NC(=O)CN(C)C(C)C)c2ccccc2F)no1 (stereo not drawn) | -8.62%
78 | O=S(=O)(Nc1ccc2c(c1)OCCO2)N1CCCCC1 | 85.12%
79 | CN(C)c1ncc(-c2ccc(C(N)=O)cc2)c(C2CNCCO2)n1 (stereo not drawn) | 99.82%
80 | CCc1ccc(C(=O)Nc2ccc(CC3CC(=O)NC3=O)cc2)cc1 (stereo not drawn) | -15.63%
81 | CC(=O)N(Cc1ncc(C)o1)C1CCN(Cc2cc(C)on2)C1 (stereo not drawn) | 118.6%
82 | CNC(=O)[C@@]12CCO[C@@H]1CCN(S(=O)(=O)c1cc(C)cc(C)c1)C2 | 11.27%
83 | NC(=O)c1cc2c(nc1-c1ccoc1)CCC2 | -15.41%
84 | Cc1cnc2c(S(=O)(=O)NC(=O)C(C)OCC3CC3)cccc2c1 (stereo not drawn) | -0.9774%
85 | O=C(O)c1cccc(C2CCCN(S(=O)(=O)C3CC3)C2)c1 (stereo not drawn) | 5.769%
86 | CCc1nnc(CN(C)Cc2cccc(C(=O)Nc3ccnn3C)c2)o1 | -8.218%
87 | CCc1ncncc1C(=O)N1CCN(Cc2c(C)noc2C)CC1 | -0.7919%
88 | CN1CC(Nc2nc3c(cnn3C(C)(C)C)c(=O)[nH]2)CCC1=O (stereo not drawn) | 10.78%

Row | SMILES | Percent Effect
89 | Cc1cc(C(=O)N2C[C@H](CO)C[C@H](CN3CCOCC3)C2)cnc1C | 8.759%
90 | CN1CCC(n2nc(CC3CC3)nc2-c2ccc(F)cc2Cl)CC1 | 106.3%
91 | O=C(CCc1nc(Cl)n[nH]1)NC1CCCN(C2Cc3ccccc3C2)C1 (stereo not drawn) | -44.69%
92 | COc1ccccc1C(=O)N1Cc2cc(C)ccc2OCC1CN(C)C.Cl (stereo not drawn) | -11.9%
93 | Cc1cc2c(=O)n(CC(=O)N3CCn4cccc4C3C(C)C)cnc2s1 (stereo not drawn) | 139.9%
94 | O=C(c1cnccn1)N1CCN(c2ccnc3ccsc23)CC1 | 3.546%
95 | c1cnnc(N[C@@H]2CC[C@@H]3CN(Cc4ccc5[nH]ccc5c4)C[C@@H]32)c1 | 53.89%
96 | CCC(C)NC(=O)CN1CCC2(CC1)OCCO2 (stereo not drawn) | 3.422%
97 | CCC(NC1Cc2ccccc2C1)c1ccc(S(C)(=O)=O)cc1 (stereo not drawn) | 106.7%
98 | O=C(Nc1ccc(F)cc1-c1nc(C2CC2)no1)N1CC[C@@H](O)C1 | 96.09%
99 | O=C1CC(c2cccnc2)C2(CCN(C(=O)N3CCOCC3)CC2)N1 (stereo not drawn) | 18.29%
100 | Cc1cc(OCC(O)c2nc3c([nH]2)CC(C)(C)CNC3=O)ccc1Cl (stereo not drawn) | 90.28%
101 | O=C(NC1CCCC1)[C@H]1CC[C@@H]2[C@@H](CCN2c2ncc(F)cn2)O1.O=C(O)C(F)(F)F | 6.364%
102 | O=C(c1ccc2c(c1)CCC2)N1C[C@@H](CN2CCOCC2)[C@@H](CO)C1 | -9.126%
103 | O=C(O)C(F)(F)F.O=C(O)C(F)(F)F.c1cncc(OCC2CN(Cc3nccs3)Cc3nccn3C2)c1 (stereo not drawn) | 104%
104 | CN(Cc1cccc(Cl)c1)C(=O)Cn1nc(-c2ccc(F)cc2)oc1=O | -8.099%
105 | Cc1ccc(-c2cccc(CC3(C(=O)O)CCOCC3)c2)c(C)c1 | 93.34%
106 | CCN(CC)CCNC(=O)c1cc(C(C)C)nc(N2CCCC2)n1 | 3.007%
107 | CN(C)CCn1ccc2cc(NC(=O)NCc3ncnn3C)ccc21 | 9.223%
108 | O=C1CCC(C(=O)N2CCOC(Cc3ccc(F)cc3)C2)=NN1 (stereo not drawn) | -6.141%
